From PubChem BioAssay (NCI) come the findings set out here.

A short description of assay [1]: NCI Yeast Anticancer Drug Screen. Data for the rad50 strain (AID 155).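 Also: 0% = growth of vehicle-only cultures of the same strain.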 Particulars: S. cerevisiae rad50 strain growth inhibition, active compounds read high. In outline: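 Compounds were tested on a yeast strain with an engineered DNA damage repair alteration; the reported value is growth inhibition normalised to vehicle treatment.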
The nature of assay [2]: NCI Yeast Anticancer Drug Screen. Data for the mec2-1 strain (AID 157). Particulars: S. cerevisiae mec2-1 strain, active compounds read high. In outline: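 Compounds were applied to mec2-1 yeast cells. Their growth was then compared with that of vehicle-treated cultures to give growth inhibition.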
Assay [3] can be described thus: NCI Yeast Anticancer Drug Screen. Data for the sgs1 mgt1 strain (AID 161).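 Also: 0% = growth of cultures given vehicle only.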 Particulars: S. cerevisiae sgs1 mgt1 strain, active compounds read high. The procedure, abridged:
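Percent growth inhibition was derived by comparing compound-exposed mutant yeast with vehicle-exposed cultures. The strain carries alterations in DNA damage repair.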

Assay [4] in a line: NCI Yeast Anticancer Drug Screen. Data for the cln2 rad14 strain (AID 165).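 Also: 0% = growth equal to vehicle treated cultures.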 Particulars: S. cerevisiae cln2 rad14 strain, active compounds read high. The procedure, abridged:
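Strain: cln2 rad14 yeast, altered in cell cycle control and DNA damage repair. Read-out: growth inhibition vs vehicle.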

A short description of assay [5]: NCI Yeast Anticancer Drug Screen. Data for the bub3 strain (AID 167). The note with it: S. cerevisiae bub3 mutant strain, active compounds read high. The procedure, abridged: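 Growth of a checkpoint-deficient yeast mutant is measured after compound exposure. Values represent inhibition relative to vehicle.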
Assay [6] in a line: NCI Yeast Anticancer Drug Screen. Data for the mlh1 rad18 strain (AID 175). The note with it: S. cerevisiae mlh1 rad18 strain growth inhibition, active compounds read high. The procedure, abridged: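 A repair-deficient yeast strain is exposed to test compound, and growth is scored relative to vehicle-treated controls.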
[7] abbreviates: at 5.0 µM (retest, dose inferred, filed as 0.5).
Where [8] appears, read: at 50.0 µM (retest, dose inferred, filed as 5.0).

This is part of a sample that, as a whole, favours compounds with a hit. Of some 79,000 tested, about 15% had one in any assay. Unmarked numbers belong to inactive results. The source made the active and inactive calls. Rule as the data show it: active = growth inhibition above about 70%; inactive = the rest.

As to `c1cc[c]([Ge]([O]c2cccc3cccnc23)([c]2ccccc2)[c]2ccccc2)cc1`, the growth inhibition in assay [1] (setting [7]) was 10%; in assay [1] (setting [8]) it was 10%; in assay [1] (at 50.0 µM), 73% (active); in assay [2] (setting [7]), 7%; in assay [2] (setting [8]), 7%; in assay [2] (at 50.0 µM), 67%. Also, the growth inhibition in assay [3] (setting [7]) is -3%; in assay [3] (setting [8]) it was -3%; in assay [3] (at 50.0 µM), 67.5%; in assay [4] (setting [7]), 6%; in assay [4] (setting [8]) it was 6%; in assay [4] (at 50.0 µM), 45.5%. Further, the growth inhibition in assay [5] (setting [7]) is 7%; in assay [5] (setting [8]), 7%; in assay [5] (at 50.0 µM), 72.2% (active); in assay [6] (setting [7]) it was 10%; in assay [6] (setting [8]), 10%; in assay [6] (at 50.0 µM), 74% (active).
With `O=C1C(c2ccc([N+](=O)[O-])cc2)=C(Cl)C(=O)c2c(O)cccc21`, the growth inhibition was -30% in assay [1] (setting [7]); -22% in assay [1] (setting [8]); 71.2% (active) in assay [1] (at 50.0 µM); -3% in assay [2] (setting [7]); -9% in assay [2] (setting [8]); 45.1% in assay [2] (at 50.0 µM). Moreover, the growth inhibition is 0% in assay [3] (setting [7]); -19% in assay [3] (setting [8]); 27.8% in assay [3] (at 50.0 µM); 8% in assay [4] (setting [7]); 0% in assay [4] (setting [8]); 1% in assay [4] (at 50.0 µM). Moreover, the growth inhibition in assay [5] (setting [7]) is 3%; in assay [5] (setting [8]) it was -37%; in assay [5] (at 50.0 µM) it was 69.2%; in assay [6] (setting [7]) it was -14%; in assay [6] (setting [8]), 0%; in assay [6] (at 50.0 µM), 45.4%.
As for `COc1ccc2c(c1)CCCN2CCCCCCCCCN1CCCCC1`, the growth inhibition in assay [1] (setting [7]) is 31%; in assay [1] (setting [8]) it was 36%; in assay [1] (at 50.0 µM), 62%; in assay [2] (setting [7]) it was 27%; in assay [2] (setting [8]) it was 53%; in assay [2] (at 50.0 µM), 57.9%. Moreover, the growth inhibition is 45% in assay [3] (setting [7]); 81% (active) in assay [3] (setting [8]); 82.8% (active) in assay [3] (at 50.0 µM); 35% in assay [4] (setting [7]); 44% in assay [4] (setting [8]); 42.4% in assay [4] (at 50.0 µM). Further, the growth inhibition in assay [5] (setting [7]) was 45%; in assay [5] (setting [8]) it was 76% (active); in assay [5] (at 50.0 µM), 79.6% (active); in assay [6] (setting [7]), 47%; in assay [6] (setting [8]), 63%; in assay [6] (at 50.0 µM), 69%.
`CCOC(=O)C1(C#N)C(=O)CSC1=Nc1ccccc1Cl` (configuration not stated): the growth inhibition in assay [1] (setting [7]) was -7%; in assay [1] (setting [8]), -14%; in assay [1] (at 50.0 µM) it was -5.95%; in assay [2] (setting [7]) it was -16%; in assay [2] (setting [8]), -11%; in assay [2] (at 50.0 µM) it was -8.75%. Also, the growth inhibition was -4% in assay [3] (setting [7]); -2% in assay [3] (setting [8]); 25% in assay [3] (at 50.0 µM); 13% in assay [4] (setting [7]); 17% in assay [4] (setting [8]); -9.95% in assay [4] (at 50.0 µM). For the same molecule, the growth inhibition is -14% in assay [5] (setting [7]); -10% in assay [5] (setting [8]); 18.4% in assay [5] (at 50.0 µM); -33% in assay [6] (setting [7]); -54% in assay [6] (setting [8]); -3.4% in assay [6] (at 50.0 µM).
